target: SQRDL; assay: pooled miR-30 sensor sort-seq; sequence = guide strand; settings: shRNA
Also: reference of the scale not given here.

Sequence	sensor-assay potency score (higher = more potent)
ATAGGTTCCAAGTCCTTCGTGC	0.618
TAACTGAATAATTCGACCCTAT	-0.071
TTAACTGAATAATTCGACCCTA	0.0839
TTTGGCACCAGCACCCACCAGT	-0.354
TTCTTTATCCACATCCACCCAA	-0.645
TTTAATCTTCTCATAGTCCAGC	0.0208
AATCTTCTCATAGTCCAGCTGG	-0.573
TTTCTTGTAGTTAACAGTGAGG	-0.847
ATAATTACAGAAATTGTCCTAT	0.475
TTGGTCACCATTACCCATCAAG	-1.14
TTGTCCTATCAAGTATTCCTGA	-0.574

target: SRCAP; assay: as above; settings: shRNA

Sequence	sensor-assay potency score (higher = more potent)
TTCACCACCACCACTGTCCGGC	0.285
TTTATCTCCAACACCTGAGGGG	0.481
TGTTCTTCAACTTCAATCGTTT	-0.243
TAGACCTTCATTATACTCTTGG	0.352
TATAGTATCCTCTTCATCCTCC	0.687
TTGTTCTTCAACTTCAATCGTT	0.0088
TTAATGACAATGTCTGAGTTGG	0.105
TAGAGGACACAGGACTAGCAAG	-1.62
TCAACATCCACCTTAACTCGGC	0.0488
AACTCTAGTAGATCCATCCAGG	-0.807
TTGCTTGAATTGCACCACCTTC	-1.29
TTCCACTTGCTCTTCTGCCTGT	0.497

target: SRCRB4D; assay: as above; settings: shRNA

Sequence	sensor-assay potency score (higher = more potent)
TTGACCAGACGTAGATGCCCGT	-0.902
TTGGCGTCCACCACGTCCCAGT	-1.07
TTGTCCAGCAGGATGTGTCCGG	-0.554
TGCTCTACTGGTTAACATCTTC	-0.561
TAACATCTTCCTTGTTGGGGGC	-0.0485
TTAACATCTTCCTTGTTGGGGG	0.296
TTCATCACACAGGACAGCCACA	-1.36
TTCGCAGTGCACGTTGTCCAGC	-0.781
TCTACTGGTTAACATCTTCCTT	-0.575
TACACGTCCCTCGCATCGGTGG	-1.14
TCGTAGGAGGTGCTCTACTGGT	-1.24
TTTTCCATTCGGCAGTGTCGTA	-1.69

target: SRC; assay: as above; settings: shRNA

Sequence	sensor-assay potency score (higher = more potent)
TTGAAGGACAGGTCTGTCTCCG	0.367
TCCGACTTGATGGTGAAGCGGC	-0.784
TGAAGGACAGGTCTGTCTCCGT	-0.405
TCTCGCACGAGGAAGGTCCCTC	-0.579
TCGTGGTCTCACTTTCTCGCAC	-0.731
